# AMA1 RON2 block – inhibitors of Plasmodium falciparum AMA1-RON2 interaction | AlphaScreen AMA1-biotinylated RON2 peptide binding | Potency, µM (doses to about 58.2 µM), for the others: at the highest dose activity change, negative = inhibition, usual class: inhibitors | 360,000 compounds, 0.2% hits;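 also: 0% = vehicle wells and -100% = peptide control; nearly all actives have a fitted effect of over 45% in size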
#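 AMA1 (3D7) with his tag at 25 nM final met compounds first, then biotinylated RON2 peptide at 25 nM; detection used donor plus acceptor beads, 10 µg/mL apiece, read by AlphaScreen after 30 min at room temperature.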
# Sm TGR inh – S. mansoni TGR enzyme inhibition; Q962Y6; purified TGR, DTNB reduction, TNB absorbance 405 nm; Potency, µM (titrated, usually from 114 µM), for the others: at the top dose activity change, negative = inhibition, actives largely listed as inhibitors; 360,000 compounds, 3% hits; AID 485364; also: nearly all actives have a fitted effect of over 60% in size
#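 Kinetic colorimetric format: TGR-catalysed, NADPH-driven DTNB reduction monitored via TNB absorbance. Enzyme dispensed at 20 nM; compound exposure 15 min at room temperature before reaction start.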
# AmpC inh no detg – AmpC beta-lactamase inhibition without detergent; 330,000 compounds, 0.52% hits; AmpC nitrocefin hydrolysis, absorbance 480 nm, 0.0001% Triton; AID 485341; P00811; Potency, µM (titrated, usually from 57.1 µM), for inactives: at the top dose activity change, negative = inhibition, most hits filed as inhibitors;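 also: plate controls were no compound for no effect and no enzyme for full effect; nearly all actives have a fitted effect of over 20% in size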
# Target sequence (P00811 whole entry, looked up): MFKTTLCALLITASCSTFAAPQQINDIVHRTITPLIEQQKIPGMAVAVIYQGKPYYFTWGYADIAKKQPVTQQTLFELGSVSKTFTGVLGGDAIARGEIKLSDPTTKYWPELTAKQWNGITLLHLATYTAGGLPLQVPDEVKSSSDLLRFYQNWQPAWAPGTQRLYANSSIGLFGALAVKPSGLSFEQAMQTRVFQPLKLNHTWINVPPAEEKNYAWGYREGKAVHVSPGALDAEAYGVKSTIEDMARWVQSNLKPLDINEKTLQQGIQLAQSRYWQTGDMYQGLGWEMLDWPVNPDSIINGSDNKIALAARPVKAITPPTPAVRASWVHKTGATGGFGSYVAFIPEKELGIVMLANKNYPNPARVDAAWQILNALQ
#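 20 mM phosphate pH 7.0 + 0.01% (detergent screen) or 0.0001% Triton X-100; 5.3 nM AmpC reagent; cpd preinc 15 min RT; nitrocefin (800 uM stock) to start; A480 q20 s × 4 min; Activity was normalised to no-enzyme and no-compound control wells.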
# RE007 growth inh – less growth of the S. pombe RE007 Vpr strain; S. pombe RE007 Vpr strain, BacTiter-Glo ATP luminescence, 24 h; AID 651644; Potency, µM (titrated, usually from 92.2 µM), for inactives: at the highest dose activity change, negative = less growth, hits mostly inhibitors; 360,000 compounds, 0.21% hits; active = well fitted falling curve with a large enough effect; inconclusive = small, poorly fitted or top-dose-only effect; inactive = no such curve, though single readings can be large or run the other way; also: nearly all actives have a fitted effect of over 50% in size
#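 Fission yeast strain RE007, carrying one chromosomally integrated HIV-1 vpr copy, was seeded at OD 0.01 in PMG+AL medium with 23 nL pinned compound. After 24 h at 30 °C and 99% humidity, viability was read by BacTiter-Glo luminescence.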
# AmpC inh detg – blocks E. coli AmpC beta-lactamase in detergent assay. P00811. AmpC hydrolysis of nitrocefin, absorbance 480 nm, 0.01% Triton. Potency, µM (doses to about 114 µM), without a hit: at the highest dose activity change, negative = inhibition, actives largely listed as inhibitors. 370,000 compounds, 0.041% hits;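 also: 0% = no-compound wells and -100% = no-enzyme wells; nearly all actives have a fitted effect of over 25% in size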
#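 AmpC (5.3 nM in the dispensed reagent) in 20 mM phosphate pH 7.0 with 0.01% (detergent screen) or 0.0001% Triton X-100 was preincubated with compounds for 15 min at room temperature. Nitrocefin was then added from an 800 uM solution, and hydrolysis was followed at 480 nm.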
# * marks the source's active call; other numbers are inactive results; ? = inconclusive; · = not tested or not shown; ! = not confirmed by another sample; [ ] = dose if it differs, or a comment. Hits are enriched below; roughly 3.2% of the tested compounds scored in any of these assays. Unless noted, calls follow the shape of the dose curve; as a rule, active = well fitted curve in the direction sought with a large enough effect; inconclusive = small, poorly fitted or top-dose-only effect, or another doubt; inactive = no such curve, though single readings can be large; an effect the other way counts as inactive or inconclusive. Unless noted, % is scaled to controls: 0 for no effect and ±100 for the full control effect; potency is read from the fitted curve at half-maximal effect.
SMILES,AMA1 RON2 block,Sm TGR inh,AmpC inh no detg,RE007 growth inh,AmpC inh detg
CC(=O)c1ccc(-n2c(CCC(=O)O)ccc2-c2ccc(Cl)cc2)cc1,5.5%,0.0%,-41.6%,-7.5%,-11.5%
Cc1ccc(S(=O)(=O)N(C(=O)c2ccncc2)c2ccc(OC(=O)c3ccncc3)cc2)cc1,-7.6%,-18.5%,179.9%,20.0%,?
O=C(COC(=O)/C=C/c1ccco1)Nc1ccccc1,-10.0%,56.2µM*,-18.1%,-16.0%,6.5%
Cc1cc(NC(=O)CSc2nc(CC(C)(C)C)nc3c2c(=O)n(C)c(=O)n3C)no1,3.3%,11.7%,39.8µM*,-14.8%,-12.6%
CCN(CC)CCCNC(=O)c1nn(C)c2c1CS(=O)(=O)c1ccccc1-2,·,0.4%,·,·,5.1%
Cc1ccc2nc3sc(C(=O)Nc4ccc(N5CCOCC5)cc4)c(N)c3cc2c1,·,2.5%,0.355µM*,·,0.9%
Cc1cc(-n2ccnc(NCCc3ccc(S(N)(=O)=O)cc3)c2=O)ccc1Br,·,-2.9%,·,·,-3.5%
COc1ccc(C(=O)C2CCCN(C(=O)CCc3scnc3C)C2)c(C)c1 (stereo unspecified),-21.6%,31.6µM*,-11.4%,15.3%,-0.5%
COC(=O)C1=C(C)N(Cc2ccc(C)cc2)C(=O)/C1=C\c1cc(OC)c(OC)c(OC)c1,35.5µM*,-23.2%,88.5%,-14.4%,-10.7%
COc1ccccc1CNC(=O)C1CCN(c2nc3ccc(Cl)cc3[nH]2)CC1,·,3.8%,·,·,5.4%
Cc1ccc(NC2=C/C(=N/S(=O)(=O)c3cccs3)c3ccccc3C2=O)cc1,-14.9%,-19.4%,-30.0%,-19.2%,-5.3%
CCOc1ccc2nc(/N=C/c3c(C)[nH]n(-c4ccc(C)cc4)c3=O)sc2c1,0.9%,2.7%,-6.2%,12.6µM*,?
CC1CN(C(=O)Nc2ccc(C(=O)NCc3ccccc3F)cc2)c2ccccc2S1 (stereo unspecified),·,-2.0%,·,·,1.8%
COc1cccc(CNC(=O)C(C)n2c(=O)cc(-c3ccccc3)c3c(C)nn(C)c32)c1 (stereo unspecified),·,2.7%,·,·,-2.7%
O=C(NC1(C(F)(F)F)NC(=O)N(Cc2ccco2)C1=O)c1cccnc1 (stereo unspecified),-4.5%,35.5µM*,-23.2%,-7.8%,1.1%
CCCc1nc(SCC(=O)N2CCC(C)CC2)c2c(=O)n(C)c(=O)n(C)c2n1,-0.5%,-13.8%,48.9%,-12.5%,1.0%
O=c1c2c3c(sc2nc2n1CCCC2)CCCC3,-13.9%,1.8%,-13.5%,28.2µM*,?
N#Cc1ccc(C(=O)CN2CCN(c3ccccc3)CC2)cc1,-24.7%,7.08µM*,-14.6%,-17.7%,2.5%
Cc1cc(C)cc(NC(=O)C(Cc2ccccc2)N2Cc3ccccc3C2=O)c1 (stereo unspecified),·,-0.9%,·,·,-0.4%
Cn1c(=O)n(C)c2cc(N3CCOCC3)c(NS(=O)(=O)c3ccc(Cl)cc3)cc21,·,?,·,·,1.7%
CC(/C=C/c1ccccc1)=N\Nc1nc2c(c(=O)[nH]c(=O)n2C)n1CCO,55.8%,14.1µM*,-1.1%,7.3%,9.6%
CCOc1ccc(-c2cc3nc(C4CCN(C(=O)OC(C)(C)C)CC4)c(C(=O)Nc4ccc(C)c(F)c4)cn3n2)cc1,·,-1.9%,·,·,9.3%
Cc1ccc(Cl)cc1N1CCN(C(=O)c2ccc(NC(=O)c3nsc4ccccc34)cc2)CC1,·,0.4%,·,·,-0.1%
CC1CC(C)CN(C(=O)COC(=O)CN2C(=O)c3ccccc3C2=O)C1 (stereo unspecified),-4.9%,·,-3.4%,7.3%,·
COc1ccc(NC(=O)CSc2nnc(-c3ccoc3C)n2CC2CCCO2)cc1 (stereo unspecified),-13.1%,-2.5%,1.3%,4.6%,-8.4%
SMILES,AMA1 RON2 block,Sm TGR inh,AmpC inh no detg,RE007 growth inh,AmpC inh detg
O=C1/C(=C\c2ccco2)CCC/C1=C\c1ccco1,?,1.41µM*,-25.7%,8.0%,-15.0%
CCCCCCN1CCN(c2ccc(Cl)cc2)CC1,35.5µM*,3.5%,-39.4%,-12.0%,?
O=C(CCS(=O)(=O)Cc1ccccc1)N1CCN(c2ccc([N+](=O)[O-])cc2)CC1,-8.9%,25.1µM*,18.5%,-1.8%,?
O=C1C(Cl)=C(NCCCO)C(=O)c2ccccc21,-8.9%,32.6%,-14.6%,?,?
COc1ccc(S(=O)(=O)N2CCN(CC(=O)c3ccc(O)c(O)c3)CC2)cc1,61.9%,20µM*,-26.4%,2.4%,0.9%
COc1ccc(N2CCN(S(=O)(=O)c3ccc4c(c3)C(C(C)C)C(=O)N4)CC2)cc1 (stereo unspecified),·,-14.3%,·,·,-1.5%
O=C(O)CCCCC1CCSS1 (stereo unspecified),8.7%,7.0%,15.8µM*,-8.5%,50.1µM*
Oc1ccc(Nc2nc(-c3ccccc3)nc3ccccc23)cc1,-10.3%,-3.2%,17.8µM*,-13.7%,-5.8%
Cc1ccccc1NC(=O)CCl,3.1%,22.4µM*,-14.4%,7.2%,5.0%
O=C1/C(=C/c2ccco2)CCC1C1CCCC1 (stereo unspecified),7.1%,50.1µM*,-12.3%,3.4%,-11.5%
O=C(CSc1ccc(-c2ccccn2)nn1)c1ccc([N+](=O)[O-])cc1,12.6µM*,-14.4%,3.1%,-2.8%,7.3%
Nc1c(NCCN2CCCCC2)c2ccccc2oc1=O,58.0%,28.2µM*,-7.0%,6.8%,-0.3%
CCc1nc2cccnc2n1-c1ccc(CC(=O)Nc2cccc(C)c2C)cc1,·,-12.3%,·,·,11.3%
O=C(CN1c2ccccc2Sc2ccccc21)NNC(=S)Nc1ccc(Cl)cc1,19.6%,0.0%,-47.8%,2.2%,18.5%
Cc1ccc(S(=O)(=O)NNC2CC(=O)N(c3ccc(Br)cc3)C2=O)cc1 (stereo unspecified),-5.7%,·,-10.2%,1.8%,-5.8%
O=C(COc1ccc(S(=O)(=O)N2CCCC2)cc1)N1CCCCC1,-5.3%,-5.7%,-7.9%,-6.1%,-5.6%
COc1ccc(-c2nc(CS(=O)CC(=O)NCCc3ccccc3)c(C)o2)cc1OC (stereo unspecified),·,?,·,·,-8.0%
CCN1CCC(N2CCN(c3ccc(Cl)cc3)CC2)CC1,1.5%,-6.0%,-9.3%,1.0%,-18.4%
CC1CCCCN1C(=O)c1cc(-c2ccc(Br)cc2)on1 (stereo unspecified),·,3.9%,·,·,23.3%
CCCOc1ccc(CNC(=O)Cn2c(=O)oc3ccccc32)cc1,-4.8%,27.7%,7.94µM*,-8.5%,15.1%
CCc1nc(SCC(=O)NCc2ccc(F)cc2)c2c(=O)n(C)c(=O)n(C)c2n1,-3.6%,-1.1%,2.51µM*,8.6%,?
